hcDAF12 agonist = H. contortus DAF-12 nuclear receptor activators, primary screen, cell-based, luminescence, HEK293, lit1-tk-luc reporter; HEK293 hcDAF-12 lit1-tk-luc reporter; 0% DMSO, 100% Δ7-dafachronic acid; activation, % at 6.8 µM; 370,000 tested, 1.4% active; AID 652067, 2013;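 active = activation above the mean of all tested compounds plus 3 SD, cut at about 5.5% in these data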;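 note: 100% = response to 3 µM Δ7-dafachronic acid high control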
hgDAF-12 ag = H. glycines DAF-12 receptor agonists, primary screen, cell-based, luminescence, HEK293, GAL4 fusion, UAS-luciferase; activation, % at 6.8 µM; 370,000 tested, 1.8% active; HEK293 GAL4-hgDAF12 UAS-luciferase reporter, agonist luminescence; normalized to butyrate control; Nuclear hormone receptor DAF-12 (Heterodera glycines), GAL4 fusion;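 active = activation above a cutoff set at the mean of all screened compounds plus 3 SD, cut at about 10% in these data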;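 note: 0% = DMSO wells and 100% = sodium butyrate wells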
ssDAF-12 act = S. stercoralis DAF-12 nuclear receptor activators, primary screen, cell-based, luminescence, HEK293, GRIP1 co-expression, lit1-tk-luc | activation, % at 6.8 µM | 370,000 tested, 1% active | AID 652126, 2013 | HEK293 ssDAF-12/GRIP1 lit1-tk-luc reporter; % of 3 µM dafachronic acid response;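 active = activation above the mean over all tested compounds plus 3 SD, cut at about 0.9% in these data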;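 note: 0% = DMSO-only wells and 100% = 3 µM delta7-dafachronic acid wells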
DAX1 inh-1 = DAX1 (NR0B1) inhibitors on StAR promoter, primary screen, cell-based, luminescence, SF-1 (NR5A1), full-length DAX-1. HEK293T StAR-luciferase reporter, SF-1/DAX-1 repression relief. inhibition, % at 6.8 µM. 370,000 tested, 1.1% active. AID 652010, 2013;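 active = inhibition above the mean over all tested compounds plus 3 SD, cut at about 3.6% in these data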;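 note: 0% = DAX-1 cells with DMSO and 100% = cells lacking DAX-1 with DMSO; higher inhibition means more luminescence from relief of DAX-1 repression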
DAX1 inh-2 = DAX1 (NR0B1) inhibitors, primary screen, cell-based, HEK293, Gal4-DAX1, luciferase luminescence; Nuclear receptor subfamily 0 group B member 1 (Homo sapiens), P51843; HEK293 Gal4-DAX1 luciferase reporter; inhibition, % at 6.75 µM; 340,000 tested, 0.99% active;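 active = inhibition above the mean over all tested compounds plus 3 SD, cut at about 4.2% in these data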;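 note: 0% = DAX1-transfected cells with DMSO and 100% = empty-vector control cells with DMSO; inhibition shows as a rise in luminescence from relieved DAX1 repression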
Target sequence (P51843 207-470 limits assumed): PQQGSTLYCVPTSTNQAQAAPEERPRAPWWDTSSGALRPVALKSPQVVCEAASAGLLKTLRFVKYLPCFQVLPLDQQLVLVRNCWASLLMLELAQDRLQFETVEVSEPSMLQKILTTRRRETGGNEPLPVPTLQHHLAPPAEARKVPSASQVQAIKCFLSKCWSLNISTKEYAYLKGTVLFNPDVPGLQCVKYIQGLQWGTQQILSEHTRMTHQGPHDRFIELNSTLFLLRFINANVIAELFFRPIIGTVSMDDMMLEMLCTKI
An asterisk follows results filed as active; . = no result given. Most compounds without a hit are left out; they make up all but 4.1% or so of the library.

SMILES	hcDAF12 agonist	hgDAF-12 ag	ssDAF-12 act	DAX1 inh-1	DAX1 inh-2
O=P(OC1CCCCC1)(OC1CCCCC1)C(O)c1cccnc1 (centres undefined)	5.9*	2.6	0.6	0.8	2.2
CCC(=O)Nc1ccc(C(=O)N/N=C/c2cc(Br)c(OC)cc2OC)cc1	5.1	1.3	1.9*	0.1	-0.2
Cc1ccc(N(CC(=O)N/N=C/c2cccc(Br)c2)S(C)(=O)=O)cc1	3.5	4.2	1.4*	-0.1	-0.2
COc1cc(OC)cc(C(=O)Nc2sc3c(c2C(N)=O)CCC3)c1	0.9	6.8	1.1*	0.4	1.3
O=C(COc1ccc2c(c1)OCO2)Nc1ccccc1F	3.6	12.7*	-0.2	3.5	4.1
Cc1ccc(-c2cc(C(=O)NN=Cc3cccc4ccccc34)[nH]n2)cc1C	-0.1	12.3*	-1.3	-2.3	.
CCCCCCCCN1C(=O)[C@@H](CC(=O)NCCCOC)C[C@@]2(C(=O)OC)C1=C[C@H](COCc1ccccc1)O[C@@H]2C	-0.5	3.4	-0.9	0.7	.
COc1ccc(-n2c(O)c(/C=N/NS(=O)(=O)c3ccc(C)c([N+](=O)[O-])c3)c3ccccc3c2=O)cc1OC	-0.2	0.1	-1.0	0.0	0.0
COCCNC(=O)C(=O)NNC(=O)c1ccccc1OC	4.2	3.3	1.5*	0.5	-0.5
CCOc1ccccc1NC(=O)CSc1nc2ccccc2nc1N1CCOCC1	2.6	-1.9	0.3	0.1	1.1
O=C1CSC(c2cccnc2)N1CC1CC1 (centres undefined)	0.2	1.4	-0.2	-0.6	4.8*
C[C@@H]1Cc2cc(O)cc(O)c2C(=O)O1	-0.5	2.2	-0.4	0.2	.
COC(=O)c1cccc(OCC(C)CN2CCC(C(O)(c3ccccc3)c3ccccc3)CC2)c1 (centres undefined)	2.1	-2.8	-1.4	-1.4	.
Cc1cc(NC(=O)C2CC2)n(-c2nc3ccccc3s2)n1	5.6*	10.1	-0.1	-0.7	0.0
O=C(Nc1ccc(OCc2ccccc2)cc1)c1cccs1	2.3	9.1	-1.0	2.0	5.1*
COC(=O)[C@]12C[C@H](CC(=O)NCc3cccs3)C(=O)N(CCC3=CCCCC3)C1=C[C@H](C1CCCC1)O[C@@H]2C	-2.8	-2.2	-0.8	-0.3	.
c1ccc(-c2ccc(-c3nc(-c4ccncc4)no3)cc2)cc1	1.6	7.4	-1.0	2.7	2.8
O=C(N/N=C/c1ccccn1)c1ccccc1	4.1	7.8	-0.5	2.3	-0.7
Cc1ccc(S(=O)(=O)N2CCOCC2)cc1NC(=O)CSCc1c(C)noc1C	-1.3	0.1	-1.3	3.6*	0.8
CC(=O)CSc1nnc(-c2ccc(S(=O)(=O)N3CCCC3)cc2)n1C	1.4	-0.4	-0.6	-0.1	0.9
COc1cc(COCC(O)CN2C(C)CCCC2C)cc(OC)c1OC (centres undefined)	2.4	1.2	-1.7	0.0	4.6*
COC(=O)c1cc2c(c3c4cc(F)ccc4n(S(=O)(=O)c4ccccc4)c13)C(=O)N(Cc1ccccc1)C2	-0.1	0.3	-1.0	-1.1	.
C=C1[C@@H]2CC[C@H]3[C@]4(C)[C@@H](O)CC[C@@](C)(C(=O)OC)[C@H]4C[C@H](O)[C@]3(C2)[C@H]1O	1.3	-1.6	-0.7	-0.8	.
Cc1occc1-c1nnc(SCC(=O)Nc2ccccn2)o1	1.6	5.8	-1.3	3.7*	0.6
Clc1ccc2oc(-c3ccccc3)nc2c1	1.2	4.0	-0.1	1.1	0.0
SMILES	hcDAF12 agonist	hgDAF-12 ag	ssDAF-12 act	DAX1 inh-1	DAX1 inh-2
Cc1cc2oc3c(c(=O)c2cc1C)C(c1ccc(F)cc1)N(CCCN1CCOCC1)C3=O (centres undefined)	-1.3	-0.1	-1.5	-0.6	0.6
O=C(N[C@H](Cc1ccccc1)C(=O)N1CCN(CC(=O)N2CCCC2)CC1)[C@H]1O[C@@H](n2ccc(=O)[nH]c2=O)[C@H](O)[C@@H]1O	0.1	2.6	-1.1	0.8	.
O=C(O)CCn1c(=O)sc2ccccc21	-0.7	0.8	-1.4	-0.6	0.4
CCOC(=O)C1=C(C(=O)OCC)C2N(Cc3ccc(C#N)cc3)c3ccccc3[C@@]23C[C@@H](C(=O)OC)N(S(=O)(=O)c2ccc(C#N)cc2)C3=N1 (some centres undefined)	-0.8	0.4	-1.0	-0.2	.
CCCOc1ccc(C2c3c(oc4cc(C)c(C)cc4c3=O)C(=O)N2CCCN(C)C)cc1 (centres undefined)	-0.2	3.8	-0.7	0.8	6.7*
Cc1ccc(-n2c(SCC(=O)Nc3ccccc3-c3ccccc3)nnc2-c2cccs2)cc1	-0.2	-1.0	-1.5	-0.5	.
CC(C)N1C(=O)CN(C2CCCCCC2)C(=O)C1c1ccccc1F (centres undefined)	1.2	10.5*	-0.5	1.4	2.8
CC(N=Cc1c(O)c2ccccc2oc1=O)C(=O)O (centres undefined)	-0.3	11.4*	-1.5	-0.3	-0.2
CCn1c2c(n(C(C)=O)c1=O)C=C(C(=O)N1CCCC1)C(C)C(c1ccccc1)=C2 (centres undefined)	-0.1	-0.2	-0.6	-1.2	.
NC(=O)CSc1nnc(-c2cccs2)n1Cc1ccco1	-0.5	-0.6	-1.8	0.0	5.5*
O=C(NNC(=O)c1ccc(NC(=O)C2CC2)cc1)c1ccc(F)cc1	-0.5	2.5	-1.5	1.9	0.8
CCN1CNC(=S)N(CCc2ccccc2)C1	0.6	-0.4	-1.3	0.2	-0.5
COC(=O)c1nc(-c2ccccc2)oc1N(C)C	0.0	-0.1	-1.9	0.0	0.9
O=C(Nc1nc2ncccn2c1-c1ccc(F)cc1)c1ccccc1	0.1	-2.1	-0.6	0.0	.
CC(=O)CSc1nnc(-c2ccc(S(=O)(=O)N3CCOCC3)cc2)n1C	-0.2	0.5	-0.8	0.3	5.4*
O=C(c1cc([N+](=O)[O-])[nH]n1)N1CCSCC1	-0.3	1.1	-2.2	1.9	5.4*
COc1ccc(CCNC(=O)CN2C(=O)C(=O)N(C3CCCC3)C2=O)cc1OC	-0.4	1.4	1.3*	1.1	-0.2
Cc1nn(-c2ccccc2)c2sc(C(=O)N3CCOCC3)cc12	6.5*	9.3	1.3*	1.8	2.1
Cc1cc(C)n(/N=C/c2c[nH]c3ccccc23)c(=O)c1	6.5*	-0.9	0.7	0.7	2.1
COCCNC(=S)N1CCN(c2nc(-c3cccc(OC)c3)cs2)CC1	-0.5	0.1	-1.5	-0.7	4.3*
O=C(NCCCNC(=O)c1cccs1)c1cccs1	-2.1	-2.2	-0.9	0.2	1.2
COc1ccc(-c2[nH]ncc2CN2CCCO2)cc1F	-0.9	0.8	-1.8	-0.3	0.9

Source: PubChem BioAssay (The Scripps Research Institute Molecular Screening Center)
